Assay [1] can be described thus: APR_HepG2_CellLoss_72hr: Apredica 72-hour HepG2 Assay for Cell Loss (AID 2282915). As to conditions: high-content imaging. In a few lines:
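HepG2 cells exposed 72 h to compound at 0.39–200 uM (10 concentrations, duplicate) in 0.5% DMSO. Fixed with 3.7% formaldehyde and Hoechst 33342-stained. Imaged at 20x; nuclear count gives cell number, fitted bidirectionally versus DMSO.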

The nature of assay [2]: APR_HepG2_P-H2AX_72hr: Apredica 72-hour HepG2 Assay for H2AX Phosphorylation (AID 2282916).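 Also: phospho-histone H2A.x immunostain intensity per cell marking DNA damage.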 As to conditions: imaging, actives raise or lower the signal. In a few lines:
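Phospho-H2A.x imaging endpoint in HepG2 after 72 hr compound exposure (0.39–200 uM, duplicate wells). Activity derived by bidirectional curve fitting with DMSO as baseline.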

Assay [3] can be described thus: APR_HepG2_MitoMembPot_72hr: Apredica 72-hour HepG2 Assay for Mitochondrial Membrane Potential (AID 2282917). As to conditions: imaging, actives raise or lower the signal. In a few lines:
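HepG2 cells dosed 72 hr with compound at 0.39–200 uM in duplicate, 0.5% v/v DMSO final. Mitochondria stained with 250 nM MitoTracker Red CMXRos for 30 min before formaldehyde fixation, imaged by high-content fluorescence; bidirectional fit versus DMSO.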

The nature of assay [4]: APR_HepG2_MitoticArrest_72hr: Apredica 72-hour HepG2 Assay for Mitotic Arrest (AID 2282918). As to conditions: high-content imaging, actives raise or lower the signal. In a few lines: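 Using high-content imaging of fixed HepG2 cells, phospho-histone H3 signal was measured following a 72 hr incubation with ten-point compound dilutions up to 200 uM. DMSO served as the negative control and baseline for bidirectional curve fitting.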

Assay [5] is described as follows: APR_HepG2_MicrotubuleCSK_72hr: Apredica 72-hour HepG2 Assay for Microtubule CSK Stabilty (AID 2282919). As to conditions: HepG2 microtubule cytoskeleton, high-content imaging, actives raise or lower the signal. An outline of the steps:
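HepG2, 72 hr cmpd exposure, 0.39–200 uM (10 pts, duplicate), 0.5% DMSO. 3.7% formaldehyde fix, 0.5% Triton perm, anti-alpha-tubulin/Cy5 plus Hoechst. HCS fluorescence intensity; bidirectional fit vs DMSO baseline; taxol as positive control.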

Assay [6] is described as follows: APR_HepG2_P-H2AX_24hr: Apredica 24-hour HepG2 Assay for H2AX Phosphorylation (AID 2282920). As to conditions: high-content imaging, actives raise or lower the signal. In a few lines: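 Human HepG2 liver cells, treated 24 hr with test chemicals (0.39–200 uM, final DMSO 0.5% v/v), are fixed and co-stained for phospho-H2A.x and c-Jun with Hoechst. Imaged intensity is fitted in both directions against DMSO controls.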

The nature of assay [7]: APR_HepG2_StressKinase_72hr: Apredica 72-hour HepG2 Assay for Stress Kinase (AID 2282921). As to conditions: HepG2 stress kinase (phospho-c-Jun) imaging, actives raise or lower the signal. An outline of the steps: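 Stress kinase signal reflects nuclear phospho-c-Jun staining in fixed, permeabilized cells exposed 72 h to compound at 0.39–200 uM; DMSO-normalized, fitted for increases or decreases.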

A short description of assay [8]: APR_HepG2_StressKinase_24hr: Apredica 24-hour HepG2 Assay for Stress Kinase (AID 2282922). As to conditions: HepG2 stress kinase (phospho-c-Jun) imaging, actives raise or lower the signal. In a few lines:
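Read-out: phospho-c-Jun immunofluorescence (Cy3 secondary) quantified by high-content imaging at 20x, nuclei defined by Hoechst 33342. Human HepG2 liver cells dosed 24 hr, 0.39–200 uM, DMSO 0.5% v/v; gain or loss of signal fitted relative to DMSO.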

Assay [9] in a line: APR_HepG2_p53Act_72hr: Apredica 72-hour HepG2 Assay for p53 Activation (AID 2282923).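 Also: average cellular p53 protein immunofluorescence intensity in HepG2 cells.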 As to conditions: high-content imaging, actives raise or lower the signal. In a few lines:
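Fixed-cell p53 staining (sheep primary, Cy5 secondary) measured by fluorescence imaging following 72 hr treatment at 0.39–200 uM in 0.5% DMSO; DMSO served as negative control and baseline.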

Assay [10] in a line: APR_HepG2_MitoMass_72hr: Apredica 72-hour HepG2 Assay for Mitochondrial Mass (AID 2282924).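 Also: MitoTracker Red CMXRos stain intensity per cell imaged as mitochondrial mass.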 As to conditions: high-content imaging, actives raise or lower the signal. An outline of the steps: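 Read-out: MitoTracker Red fluorescence intensity from automated imaging (20x, six fields per well) in human HepG2 liver cells. Dosing ran 72 hr, 0.39–200 uM, 0.5% DMSO; bidirectional curve fitting versus DMSO baseline.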

A short description of assay [11]: APR_HepG2_NuclearSize_72hr: Apredica 72-hour HepG2 Assay for Nuclear Size (AID 2282925). As to conditions: high-content imaging, actives raise or lower the signal. In a few lines: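 Read-out: nuclear diameter from Hoechst 33342 images (ArrayScan, 20x, six fields/well), via cell-cycle image analysis. HepG2 were dosed 0.39–200 uM for 72 hr in 0.5% DMSO. Bidirectional fit relative to DMSO.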

A short description of assay [12]: ATG_CRE_CIS: Attagene CIS-FACTORIAL HepG2 Assay for human cAMP Responsive Element (CRE) binding protein 3 (AID 2282926). As to conditions: HepG2 CRE cis-reporter, Attagene multiplexed mRNA; actives raise or lower the signal. An outline of the steps:
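Liver-derived HepG2, transfected with a CRE-containing reporter panel, exposed 24 h; transcript levels sized and quantified by capillary electrophoresis of labelled amplicons; signal changes either way referenced to vehicle.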

Assay [13] has as its target CCAAT/enhancer-binding protein beta (Homo sapiens) (UniProt P17676). Put plainly: ATG_C_EBP_CIS: Attagene CIS-FACTORIAL HepG2 Assay for human CCAAT/Enhancer Binding Protein (C/EBP) beta (AID 2282927). As to conditions: HepG2 Attagene cis-factorial transcription factor reporter; actives raise or lower the signal. In a few lines: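 Transiently transfected HepG2 (MRTU library, endogenous TF-driven promoters); 24 h dosing; total RNA → oligo(dT) RT → PCR → 6-FAM primer extension → HpaI digest → CE; fit bidirectionally vs DMSO.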

The nature of assay [14]: ATG_CMV_CIS: Attagene CIS-FACTORIAL HepG2 Assay for human CMV (Internal Marker) (AID 2282928).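 Also: endpoint acts as a background internal control marker rather than a target.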 As to conditions: HepG2 CMV promoter reporter, transcription factor profiling; actives raise or lower the signal. An outline of the steps: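 Fluorescence intensity of RT-PCR-derived reporter fragments, resolved by capillary electrophoresis, gives the signal. HepG2 liver cells bearing transfected cis-element reporters were treated 24 h; activity in either direction was fit relative to DMSO-treated controls.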

Assay [15] is described as follows: ATG_AP_1_CIS: Attagene CIS-FACTORIAL HepG2 Assay for human Activator Protein 1 (AP-1) (AID 2282931). As to conditions: HepG2 Attagene cis-factorial AP-1 reporter mRNA; actives raise or lower the signal. An outline of the steps: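 Reporter transcripts were measured 24 h after dosing by RT-PCR and capillary electrophoresis of fluorescent fragments. Cells: HepG2 carrying transfected cis-regulated reporter constructs reading endogenous factor activity. Gain or loss fitted against DMSO.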

The nature of assay [16]: ATG_AP_2_CIS: Attagene CIS-FACTORIAL HepG2 Assay for human Activator Protein 2 (AP-2) (AID 2282932). As to conditions: HepG2 AP-2 cis-reporter, Attagene transcription factor profiling; actives raise or lower the signal. An outline of the steps:
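Read-out: fluorescent reporter mRNA via RT-PCR and capillary electrophoresis, 24 h post-dose in transiently transfected HepG2. Endogenous factors drive cis-promoter reporters; gain or loss of signal fitted bidirectionally against DMSO.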

The nature of assay [17]: ATG_BRE_CIS: Attagene CIS-FACTORIAL HepG2 Assay for human Bone Morphogenetic Protein (BMP) Response Element (BRE) (AID 2282933). As to conditions: HepG2 BMP response element reporter, Attagene transcription factor profiling; actives raise or lower the signal. An outline of the steps: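 Gain- or loss-of-signal was derived by bidirectional fitting against DMSO controls. The signal came from reporter mRNA, measured by RT-PCR and capillary electrophoresis, in HepG2 cells transiently carrying multiple reporter units and dosed for 24 h.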

In assay [18] the target is Retinoic acid receptor alpha (Homo sapiens) (UniProt P10276). Put plainly: ATG_DR5_RAR_CIS: Attagene CIS-FACTORIAL HepG2 Assay for human Retinoic Acid Receptor Alpha (RARE), DR5 submotif (AID 2282934).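 As to AC50: reporter responds to endogenous RAR alpha beta and gamma in HepG2 not RARA alone.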 As to conditions: HepG2 Attagene cis-factorial RARE DR5 reporter, mRNA; actives raise or lower the signal. In a few lines:
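Read-out: DR5-driven reporter transcript measured by RT-PCR, 6-FAM primer extension, HpaI digest and capillary electrophoresis. Human HepG2 liver cells carry transiently transfected cis-element reporter constructs; dosing lasts 24 h. Gain or loss of signal fitted against DMSO baseline.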

A short description of assay [19]: ATG_DR4_LXR_CIS: Attagene CIS-FACTORIAL HepG2 Assay for human Liver X Receptor (LXR), DR4 submotif (AID 2282929). As to conditions: HepG2 Attagene DR4 cis-reporter, mRNA transcription; actives raise or lower the signal. In a few lines:
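Readout: reporter transcript fluorescence after RT-PCR and capillary electrophoresis, fitted bidirectionally against DMSO controls. Human HepG2 liver cells carried transiently transfected multiplexed reporter constructs; endogenous transcription factor activity measured 24 h post-dosing.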

The values that follow come from PubChem BioAssay (EPA / NIEHS).

Values joined by “and” are separate entries in the source; they are usually repeats but may differ in a detail not shown here. Equal values may be shown once. Where a structure was tested more than once in an assay, its records may differ in their call. Active and inactive are the calls of the source. The calls were made as follows: active = hit-call score of the fitted dose curve at least 0.9, where 1 is the maximum; inactive = score below 0.9.

Chain of Retinoic acid receptor alpha (Homo sapiens) (P10276 whole entry, looked up): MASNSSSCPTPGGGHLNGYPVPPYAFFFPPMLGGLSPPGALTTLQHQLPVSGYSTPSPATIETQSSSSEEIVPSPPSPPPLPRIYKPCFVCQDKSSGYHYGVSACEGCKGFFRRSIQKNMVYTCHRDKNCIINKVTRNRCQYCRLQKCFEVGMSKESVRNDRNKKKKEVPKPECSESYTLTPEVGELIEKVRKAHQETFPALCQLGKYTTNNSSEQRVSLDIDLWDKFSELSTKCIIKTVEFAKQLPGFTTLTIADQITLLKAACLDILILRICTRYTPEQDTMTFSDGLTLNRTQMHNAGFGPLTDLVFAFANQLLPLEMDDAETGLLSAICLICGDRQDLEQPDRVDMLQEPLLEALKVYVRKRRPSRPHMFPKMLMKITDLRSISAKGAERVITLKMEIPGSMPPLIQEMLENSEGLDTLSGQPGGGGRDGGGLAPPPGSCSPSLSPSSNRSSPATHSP
Chain of CCAAT/enhancer-binding protein beta (Homo sapiens) (P17676 whole entry, looked up): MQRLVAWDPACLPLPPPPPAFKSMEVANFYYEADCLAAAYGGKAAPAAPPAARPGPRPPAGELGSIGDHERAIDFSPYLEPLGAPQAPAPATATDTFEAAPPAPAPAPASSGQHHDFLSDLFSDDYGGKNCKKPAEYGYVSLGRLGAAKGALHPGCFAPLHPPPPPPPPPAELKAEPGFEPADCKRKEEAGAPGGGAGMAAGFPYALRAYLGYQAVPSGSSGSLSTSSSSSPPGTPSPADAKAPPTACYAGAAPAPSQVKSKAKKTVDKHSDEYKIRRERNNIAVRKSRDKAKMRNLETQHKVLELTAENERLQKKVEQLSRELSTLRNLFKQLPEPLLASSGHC

For the molecule `CCCN(CCOc1c(Cl)cc(Cl)cc1Cl)C(=O)n1ccnc1`, the AC50 – broadly, the concentration giving half of the maximal activity seen – in assay [1] is 30.8 µM (active); in assay [5], 165 µM (active); in assay [14] it was 11.1 µM (active); in assay [15] it was 14 µM (active); in assay [17], 15.1 µM (active); in [18], 3.01 µM (active). Also, the outcome in assay [2], in [3], in assay [4], in assay [6], in assay [7] and in assay [8] was inactive. For the same molecule, the call in assay [9], in [10], in assay [11], in [12], in [13] and in assay [14] was inactive. The outcome in assay [15], in assay [16], in assay [17] and in [18] was inactive.
Regarding `CC1(C)C(C=C(Cl)Cl)C1C(=O)OC(C#N)c1ccc(F)c(Oc2ccccc2)c1` (centres undefined), the molecule was classed as inactive in [2], in assay [3], in assay [4], in assay [5], in assay [6] and in assay [7]. Besides, the outcome in [8], in assay [9], in assay [10], in assay [11], in assay [12] and in assay [13] was inactive. Also, the call in assay [14], in assay [15], in assay [16] and in assay [17] was inactive. For the same molecule, the AC50 is 14.4 µM (active) in assay [19] and 2.57 µM (active) in assay [18].
`C#CCN1C(=O)COc2cc(F)c(N3C(=O)C4=C(CCCC4)C3=O)cc21`: the molecule was classed as inactive in [1], in assay [2], in assay [3], in [4], in [5] and in assay [6]. Also, the call in assay [7], in assay [8], in assay [10], in assay [11], in assay [13] and in assay [14] was inactive. The call in assay [15], in assay [16], in assay [17] and in assay [18] was inactive. In addition, the AC50 in [12] is 22.4 µM (active).
Regarding `CC(C)(C)C(O)C(Oc1ccc(Cl)cc1)n1cncn1` (centres undefined), the molecule was called inactive in assay [2], in assay [3], in assay [4], in [5], in assay [6] and in assay [7]. The call in assay [8], in assay [9], in assay [10], in [11], in assay [12] and in assay [13] was inactive. In addition, the result in assay [14], in [15], in [16], in assay [17] and in assay [18] was inactive. The AC50 was 37.4 µM (active) in assay [3]; 98 µM (active) in [10]; 5.81 µM (active) in assay [12]; 7.06 µM (active) in assay [13]; 10.4 µM (active) in assay [15]; 7.92 µM (active) in [17]. Also, the half-maximal activity concentration (AC50) in assay [18] was 4.35 µM (active) and 4.55 µM (active) and 7.16 µM (active).
Turning to `O=S(=O)(O)C(F)(F)C(F)(F)C(F)(F)C(F)(F)C(F)(F)C(F)(F)C(F)(F)C(F)(F)F`, the AC50 in [1] is 111 µM (active) [middle of 5 runs]; in assay [2] it was 104 µM (active) and 9.71 µM (active) and 107 µM (active); in assay [5] it was 111 µM (active); in assay [6] it was 108 µM (active) [middle of 4 runs]; in [7] it was 111 µM (active) and 107 µM (active); in assay [9] it was 5.6 µM (active) and 106 µM (active). Also, the AC50 was 110 µM (active) and 9.67 µM (active) in assay [11]; 142 µM (active) and 53.4 µM (active) in [12]; 61.4 µM (active) and 191 µM (active) and 89.9 µM (active) in [14]; 26.9 µM (active) [middle of 8 runs] in assay [15]; 140 µM (active) and 26.8 µM (active) in assay [16]. The result in assay [2], in [3], in [4], in assay [5], in [6] and in [7] was inactive. Further, the call in assay [8], in assay [9], in assay [10], in assay [11], in [12] and in assay [13] was inactive. Moreover, the molecule was classed as inactive in assay [14], in [19], in [15], in assay [16] and in assay [17].
